# PubChem BioAssay
# Several values for one entry are separate records, joined by “and”; a condition that tells them apart may be missing. Equal values may be shown once. Activity calls are given as the source filed them.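 Rule for the calls: active = compounds whose cell count with miR-34 switched on is under 0.7 times the count with it off; inactive = the rest.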
# Assay: viability loss with induced miR-34 in A549 – imaging, A549 dox-inducible miR-34, nuclei and caspase counts, primary screen (AID 1347080); note: test concentration not given here
# Conditions: A549 miR-34 inducible, Hoechst nuclei count, 48 h; stronger effect = lower value; cell number ratio, induced over uninduced
row,Structure (SMILES),fold change
1,CN1CCC(=C2c3ccccc3Sc3ccccc32)CC1,0.873 (inactive)
2,Cc1ccsc1/C=C/C1=NCCCN1C,0.892 (inactive) and 0.795 (inactive)
3,Cc1ccccc1OCC(O)CO (stereo not drawn),0.91 (inactive) and 0.921 (inactive)
4,O=c1ccc2ccccc2o1,0.91 (inactive) and 0.88 (inactive)
5,CC(=O)OC/C=C(C)/C=C/C=C(C)/C=C/C1=C(C)CCCC1(C)C,0.9 (inactive)
6,CCn1cc(C(=O)O)c(=O)c2cnc(N3CCCC3)nc21,0.925 (inactive)
7,Cc1c(NC(C)C)c(=O)n(-c2ccccc2)n1C,0.876 (inactive)
8,NS(=O)(=O)c1cc2c(cc1Cl)NC(CSCc1ccccc1)=NS2(=O)=O,0.856 (inactive) and 0.772 (inactive)
9,Cc1ccc(C(=O)c2ccc(CC(=O)O)n2C)cc1,0.916 (inactive) and 0.846 (inactive) and 0.923 (inactive)
10,CCOc1ccc(NC(C)=O)cc1,0.886 (inactive) and 0.916 (inactive)
11,OC(CCN1CCCCC1)(c1ccccc1)c1ccccc1,0.941 (inactive)
12,O=C(O)c1ccccc1C(=O)Nc1ccc(S(=O)(=O)Nc2nccs2)cc1,0.914 (inactive) and 0.897 (inactive)
13,CCCCCCCCNC(C)C(O)c1ccc(SC(C)C)cc1 (stereo not drawn),0.989 (inactive) and 0.828 (inactive)
14,CN(C)CCOC(=O)C(c1ccccc1)C1(O)CCCC1 (stereo not drawn),0.97 (inactive) and 0.896 (inactive)
15,COc1ccc(C(=O)c2ccccc2O)c(O)c1,0.854 (inactive) and 0.825 (inactive)
16,CN1CCC(OC(c2ccccc2)c2ccccc2)CC1,0.843 (inactive) and 0.871 (inactive)
17,Cc1cc(-c2ccccc2)nnc1NCCN1CCOCC1,0.881 (inactive) and 0.888 (inactive)
18,CCN(CC)CCOC(=O)C(c1ccccc1)C1CCCCC1 (stereo not drawn),0.896 (inactive)
19,CCC(=O)c1c(O)cc(O)cc1O,0.895 (inactive)
20,NC(=O)NC1NC(=O)NC1=O (stereo not drawn),0.95 (inactive) and 0.875 (inactive)

row,Structure (SMILES),fold change
1,CC1CCc2cc(F)cc3c(=O)c(C(=O)O)cn1c23 (stereo not drawn),0.911 (inactive) and 0.884 (inactive) and 0.854 (inactive)
2,CCCCN(CCCC)CCCOC(=O)c1ccc(N)cc1,0.866 (inactive) and 0.888 (inactive)
3,Cn1c([N+](=O)[O-])cnc1COC(N)=O,0.949 (inactive) and 0.998 (inactive) and 0.92 (inactive)
4,C[N+]12CCC(CC1)C(OC(=O)C(O)(c1ccccc1)c1ccccc1)C2 (stereo not drawn),0.841 (inactive) and 0.859 (inactive)
5,O=C1c2c(O)cccc2Cc2cccc(O)c21,0.891 (inactive)
6,CCN(CC)CCNc1ccc(CO)c2sc3ccccc3c(=O)c12,0.933 (inactive) and 0.872 (inactive)
7,O=C(O)CCC(=O)c1ccc(-c2ccccc2)cc1,0.889 (inactive) and 0.912 (inactive) and 0.859 (inactive)
8,COc1cccc(OC)c1C(=O)N[C@@H]1C(=O)N2[C@@H]1SC(C)(C)[C@@H]2C(=O)O,0.949 (inactive)
9,O=C(O)CCNC(=O)c1ccccc1,0.9 (inactive)
10,CCN1CCCC(OC(=O)C(c2ccccc2)c2ccccc2)C1 (stereo not drawn),0.985 (inactive) and 0.905 (inactive)
11,CCCCC(CC)CN1CN(CC(CC)CCCC)CC(C)(N)C1 (stereo not drawn),0.838 (inactive)
12,CCN(CCCc1ccccc1)CCCc1ccccc1,0.954 (inactive) and 0.931 (inactive) and 0.904 (inactive)
13,CC1(C)OC(=O)NC1=O,0.858 (inactive) and 0.827 (inactive)
14,Nc1ccc(S(=O)(=O)NC(=O)c2ccccc2)cc1,0.806 (inactive) and 0.919 (inactive)
15,CCCCOc1ccc(C(=O)CCN2CCCCC2)cc1,0.869 (inactive) and 0.898 (inactive) and 0.904 (inactive)
16,COc1cc(NS(=O)(=O)c2ccc(N)cc2)ncn1,0.902 (inactive) and 0.903 (inactive)
17,NC(N)=NS(=O)(=O)c1ccc(N)cc1,0.891 (inactive) and 0.893 (inactive) and 0.92 (inactive)
18,Cc1cc(CC(=O)O)n(C)c1C(=O)c1ccc(Cl)cc1,0.925 (inactive) and 0.888 (inactive)
19,C[C@H](N)[C@H](O)c1cccc(O)c1,0.936 (inactive) and 0.834 (inactive)

# Same assay, conditions: A549 miR-34 inducible, Hoechst nuclei count, 48 h; measured here: relative caspase fold change +Dox/-Dox
row,Structure (SMILES),fold change
1,CN1CCC(=C2c3ccccc3Sc3ccccc32)CC1,1.16
2,Cc1ccsc1/C=C/C1=NCCCN1C,1.23 and 5.32
3,Cc1ccccc1OCC(O)CO (stereo not drawn),0.936 and 3.64
4,O=c1ccc2ccccc2o1,0.575 and 1.07
5,CC(=O)OC/C=C(C)/C=C/C=C(C)/C=C/C1=C(C)CCCC1(C)C,1.05
6,CCn1cc(C(=O)O)c(=O)c2cnc(N3CCCC3)nc21,1.02
7,Cc1c(NC(C)C)c(=O)n(-c2ccccc2)n1C,1.14
8,NS(=O)(=O)c1cc2c(cc1Cl)NC(CSCc1ccccc1)=NS2(=O)=O,1.39 and 1.03
9,Cc1ccc(C(=O)c2ccc(CC(=O)O)n2C)cc1,1.2 and 2.52 and 1.03
10,CCOc1ccc(NC(C)=O)cc1,1.49 and 0.787 and 3.07
11,OC(CCN1CCCCC1)(c1ccccc1)c1ccccc1,1.61
12,O=C(O)c1ccccc1C(=O)Nc1ccc(S(=O)(=O)Nc2nccs2)cc1,1.08 and 2.76
13,CCCCCCCCNC(C)C(O)c1ccc(SC(C)C)cc1 (stereo not drawn),0.711 and 5.68
14,CN(C)CCOC(=O)C(c1ccccc1)C1(O)CCCC1 (stereo not drawn),0.779 and 1.74
15,COc1ccc(C(=O)c2ccccc2O)c(O)c1,1.04 and 0.52
16,CN1CCC(OC(c2ccccc2)c2ccccc2)CC1,1.44 and 0.876
17,Cc1cc(-c2ccccc2)nnc1NCCN1CCOCC1,0.934 and 3.7
18,CCN(CC)CCOC(=O)C(c1ccccc1)C1CCCCC1 (stereo not drawn),1.16
19,CCC(=O)c1c(O)cc(O)cc1O,0.888
20,NC(=O)NC1NC(=O)NC1=O (stereo not drawn),1.05 and 3.99

row,Structure (SMILES),fold change
1,CC1CCc2cc(F)cc3c(=O)c(C(=O)O)cn1c23 (stereo not drawn),1.2 and 1.04 and 2.46
2,CCCCN(CCCC)CCCOC(=O)c1ccc(N)cc1,2.02 and 4.13
3,Cn1c([N+](=O)[O-])cnc1COC(N)=O,0.814 and 0.524 and 4.33
4,C[N+]12CCC(CC1)C(OC(=O)C(O)(c1ccccc1)c1ccccc1)C2 (stereo not drawn),1.4 and 1.29
5,O=C1c2c(O)cccc2Cc2cccc(O)c21,1.8
6,CCN(CC)CCNc1ccc(CO)c2sc3ccccc3c(=O)c12,1.29 and 1.89
7,O=C(O)CCC(=O)c1ccc(-c2ccccc2)cc1,0.334 and 2.8 and 1.54
8,COc1cccc(OC)c1C(=O)N[C@@H]1C(=O)N2[C@@H]1SC(C)(C)[C@@H]2C(=O)O,0.959
9,O=C(O)CCNC(=O)c1ccccc1,0.686
10,CCN1CCCC(OC(=O)C(c2ccccc2)c2ccccc2)C1 (stereo not drawn),0.865 and 4.46
11,CCCCC(CC)CN1CN(CC(CC)CCCC)CC(C)(N)C1 (stereo not drawn),1.46
12,CCN(CCCc1ccccc1)CCCc1ccccc1,1.55 and 0.42 and 0.729
13,CC1(C)OC(=O)NC1=O,1.35 and 1.46
14,Nc1ccc(S(=O)(=O)NC(=O)c2ccccc2)cc1,1.13 and 2.49
15,CCCCOc1ccc(C(=O)CCN2CCCCC2)cc1,1.13 and 0.697 and 1.7
16,COc1cc(NS(=O)(=O)c2ccc(N)cc2)ncn1,1.06 and 3.99
17,NC(N)=NS(=O)(=O)c1ccc(N)cc1,1.33 and 1.72 and 4.63
18,Cc1cc(CC(=O)O)n(C)c1C(=O)c1ccc(Cl)cc1,1.12 and 2.44
19,C[C@H](N)[C@H](O)c1cccc(O)c1,1.15 and 3.09
